This is part of a sample that, as a whole, favours compounds with a hit. Of some 79,000 tested, about 15% had one in any assay. No stated cut-off is given here; in the data, active means growth inhibition above about 70%; inactive means the rest.
Columns and labels:
[1] = NCI Yeast Anticancer Drug Screen. Data for the rad50 strain (AID 155);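 further: 0% = growth of vehicle-only cultures of the same strain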; settings: S. cerevisiae rad50 strain growth inhibition, stronger effect = higher value; at 50.0 µM unless noted
Procedure, shortened: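 Vehicle-treated cultures provide the reference for the growth inhibition reported for compound-exposed, repair-deficient yeast.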

[2] = NCI Yeast Anticancer Drug Screen. Data for the mec2-1 strain (AID 157); settings: S. cerevisiae mec2-1 strain, stronger effect = higher value; at 50.0 µM unless noted
Procedure, shortened: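 Vehicle-treated cultures served as reference for growth inhibition of compound-exposed mec2-1 yeast.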

[3] = NCI Yeast Anticancer Drug Screen. Data for the sgs1 mgt1 strain (AID 161);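 further: 0% = growth of cultures given vehicle only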; settings: S. cerevisiae sgs1 mgt1 strain, stronger effect = higher value; at 50.0 µM unless noted
Procedure, shortened: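 Test agents were incubated with a DNA-repair-mutant yeast strain. Growth was then read and compared against vehicle-treated controls.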

[4] = NCI Yeast Anticancer Drug Screen. Data for the cln2 rad14 strain (AID 165);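 further: 0% = growth equal to vehicle treated cultures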; settings: S. cerevisiae cln2 rad14 strain, stronger effect = higher value; at 50.0 µM unless noted
Procedure, shortened: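 Each compound was tested on cln2 rad14 yeast. Inhibition of growth was calculated against vehicle-exposed controls.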

[5] = NCI Yeast Anticancer Drug Screen. Data for the bub3 strain (AID 167); settings: S. cerevisiae bub3 mutant strain, stronger effect = higher value; at 50.0 µM unless noted
Procedure, shortened: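 Mutant yeast screening strain plus compound; vehicle-treated cultures serve as the 0% inhibition reference.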

[6] = NCI Yeast Anticancer Drug Screen. Data for the mlh1 rad18 strain (AID 175); settings: S. cerevisiae mlh1 rad18 strain growth inhibition, stronger effect = higher value; at 50.0 µM unless noted
Procedure, shortened: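 Vehicle-treated cultures served as the reference for growth inhibition in a yeast strain carrying DNA damage repair alterations exposed to each compound.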

Measured: growth inhibition

CCOC(=O)c1c(-c2ccc([N+](=O)[O-])cc2)cn(-c2ccc(OC)cc2)c1C
inactive: [1] 13.2% | [2] 7.1% | [3] 12.4% | [4] 4.35% | [5] -0.65% | [6] 1%

C=C(C#N)CSc1c(Cl)c(Cl)c(Cl)c(Cl)c1Cl
inactive: [1] 34.5% | [2] 13% | [3] 9.2% | [4] 17.7% | [5] 16.8% | [6] 62.6%

NCc1ccc(F)cc1
inactive: [1] 24.9% | [2] -10.7% | [3] 32% | [4] 12.7% | [5] 2.4% | [6] 26.5%

O=c1[nH]c(=O)c2nc3c(=O)[nH]c(=O)[nH]c3nc2[nH]1
inactive: [1] -14.2% | [2] -21.1% | [3] 0.95% | [4] -5.95% | [5] 2.65% | [6] -27.1%
